In all, about 35,000 sequences were measured (“fluorescence intensity (a.u.)”: median about 10,000, highest 2% from about 52,000 on). The sample as a whole holds a higher share of the highest values than the screen did.

This test addresses T1, OsWOX13 (Oryza sativa, UniProt Q5QMM3 1-267).
T1 sequence: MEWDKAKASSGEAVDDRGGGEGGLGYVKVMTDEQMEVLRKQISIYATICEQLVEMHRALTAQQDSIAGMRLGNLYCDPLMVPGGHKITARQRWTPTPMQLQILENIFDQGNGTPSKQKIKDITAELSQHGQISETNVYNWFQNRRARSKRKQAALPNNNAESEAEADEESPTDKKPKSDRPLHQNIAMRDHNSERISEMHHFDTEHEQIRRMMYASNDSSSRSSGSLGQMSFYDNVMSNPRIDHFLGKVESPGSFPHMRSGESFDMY
Nature of the test: protein-binding microarray (RPBM); PBS, 2% BSA, 51.3 ng/ul salmon testes DNA, 50 uM zinc acetate, 200 nM TF, 25 C, 1 h; high values mean tight binding. Particulars: protein: recombinant; tags: N-terminal polyhistidine and DsRed monomer fusion (pET32a); label: CyDye5-dUTP incorporated in the synthesized complementary strand; 3' TTTTT single-stranded linker to array surface; dsDNA, one strand shown. The essentials: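 Transcription factors were made in E. coli BL21-CodonPlus as N-terminal fusions to a polyhistidine tag and DsRed, then purified on Ni–NTA. After primer extension with Cy5-dUTP and blocking with 2% BSA, a custom Agilent array was exposed for 1 h at 25 °C to 200 nM protein in PBS, 2% BSA, salmon testes DNA and 50 µM zinc acetate. Washed arrays were scanned on an Axon 4000B, and the binding signal is per-feature fluorescence intensity in arbitrary units.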
On to “ATTAGATTGACTATAGATGAATTGAAGACAGTAGTGGGCTCGGAGTCACCTAGTGCAG”, for which the binding signal is 49500 fluorescence intensity (a.u.).

For “ACCCTTGATTTACTTGATAATTTGTTATATGTCCCCATCCCGGAGTCACCTAGTGCAG”, the binding signal is 49800 fluorescence intensity (a.u.).

For “AATATATGGATAATTGTACTAGATTATCCTATTTCATACACGGAGTCACCTAGTGCAG”, the binding signal was 6460 fluorescence intensity (a.u.).

As to “AAGCTTCCTTTGATTGATCCGACTCCACCAAGAACACGATCGGAGTCACCTAGTGCAG”, the binding signal is 22000 fluorescence intensity (a.u.).

Consider “ATTCATATAATTTGTATCACCTCAATAATAATTGGTATCACGGAGTCACCTAGTGCAG”, for which the binding signal was 14700 fluorescence intensity (a.u.).

“AATTACTACTACTAATTAGCTAGTAGCTAGTTTCTGTGCTCGGAGTCACCTAGTGCAG”: the binding signal is 8060 fluorescence intensity (a.u.).

As for “GTAAAAGTTAATTGATTTGTTTATACCCTCAAATAGCCATCGGAGTCACCTAGTGCAG”, the binding signal was 58700 fluorescence intensity (a.u.).

As for “GCTCTATCACAAAATAAACTAGAGTTATGAAGCTGGATTTCGGAGTCACCTAGTGCAG”, the binding signal is 4850 fluorescence intensity (a.u.).

On to “TATAATTATTAATAATTAATTAATTATATATTAATTATTTCGGAGTCACCTAGTGCAG”, for which the binding signal is 26700 fluorescence intensity (a.u.).

“AATTAGTAAATACTTAATTAATCATGAGAAAATGTATTGCCGGAGTCACCTAGTGCAG”: the binding signal was 3350 fluorescence intensity (a.u.).

For the sequence “TTGACATCATCATTGACGTGATAGATATAGTATATTAGACCGGAGTCACCTAGTGCAG”, the binding signal is 17000 fluorescence intensity (a.u.).

Turning to “TGCTAATGGCGGCCATAGATTTGTACAAGTATCAGCTGAGCGGAGTCACCTAGTGCAG”, the binding signal is 4480 fluorescence intensity (a.u.).

With “TTCTGCTGATTGGAATGACTACAACACTAGAGTTGTCTGTCGGAGTCACCTAGTGCAG”, the binding signal is 56100 fluorescence intensity (a.u.).

In the case of “AATTAAATTAGAGTATTCAGTTTGTATATAGTACATTTGTCGGAGTCACCTAGTGCAG”, the binding signal was 14000 fluorescence intensity (a.u.).

Regarding “ATGACTGATTTATGACAGCCGTGCATGTGTATTTGTGTACCGGAGTCACCTAGTGCAG”, the binding signal is 55500 fluorescence intensity (a.u.).

Consider “TTGATTTGGTTGATTGCCTCCTTCGTTCGTCCACGCTCAACGGAGTCACCTAGTGCAG”, for which the binding signal was 57100 fluorescence intensity (a.u.).

On to “CAAGATTTTAATAAATGCATAATTTTATGAATCGCATAGACGGAGTCACCTAGTGCAG”, for which the binding signal was 7290 fluorescence intensity (a.u.).

In the case of “TTTTCTGGTGGCAAGATGATTGAGATATACACCTTGAAGTCGGAGTCACCTAGTGCAG”, the binding signal was 7690 fluorescence intensity (a.u.).

As to “TGGAACATTGTTGATTGGCGAGCTGGCACGCATGCTAGGTCGGAGTCACCTAGTGCAG”, the binding signal was 18600 fluorescence intensity (a.u.).

With “TGATTAATTAGCGAGAGTAATTAATTAATTATAGCCTGCGCGGAGTCACCTAGTGCAG”, the binding signal was 61600 fluorescence intensity (a.u.).

On to “AATCATGGCGTAATTAGGCTTAAAAGATTCGTCTCGCAATCGGAGTCACCTAGTGCAG”, for which the binding signal is 3620 fluorescence intensity (a.u.).

Regarding “GGTCGCCGGATCGCGGGAGGGAGGGAGGGAGGGAGGGAGGCGGAGTCACCTAGTGCAG”, the binding signal was 7230 fluorescence intensity (a.u.).

“CAAAATCAATCAATCAATCCAGCCCTGCCCTCCTTTCGGTCGGAGTCACCTAGTGCAG”: the binding signal is 57900 fluorescence intensity (a.u.).

Turning to “GATAAATTAATAAAATTATCAAAATTTTATGATTGGTTTACGGAGTCACCTAGTGCAG”, the binding signal is 54900 fluorescence intensity (a.u.).

Take “AACTAAAACACAGAAATTGATAGTCCAGCAAAACTAGCCCCGGAGTCACCTAGTGCAG”: the binding signal was 5180 fluorescence intensity (a.u.).

For “GGACGTATATATACATTGATTAATACCAAATCCTCAGCACCGGAGTCACCTAGTGCAG”, the binding signal was 4520 fluorescence intensity (a.u.).

With “TACAAATAGACTTGAATAAATGTTTATCTATTTTGTGTTGCGGAGTCACCTAGTGCAG”, the binding signal is 16800 fluorescence intensity (a.u.).

“GATGATGGATTGGAAAGGCAAGTAAGCTGGAGTAGGTGGTCGGAGTCACCTAGTGCAG”: the binding signal was 38000 fluorescence intensity (a.u.).

As for “TTATGATATATTGATCGTAGGATTGGGATTGGGATCCTATCGGAGTCACCTAGTGCAG”, the binding signal was 15800 fluorescence intensity (a.u.).

Turning to “CTCTGATAGATTGCGACCTTCTTGTTGTTTAACAACGTTACGGAGTCACCTAGTGCAG”, the binding signal is 54000 fluorescence intensity (a.u.).

Turning to “TTTCAAGAGATTAATTAATTTTCTCAACTTTGCAAGGGCACGGAGTCACCTAGTGCAG”, the binding signal was 16000 fluorescence intensity (a.u.).

In the case of “CCAATAATAACACTGATCACTGATCAATCATGGCATCATGCGGAGTCACCTAGTGCAG”, the binding signal was 16000 fluorescence intensity (a.u.).

Turning to “CTTAAATTGATTTATTTTGGAACGGAGAGAGTAATATGCACGGAGTCACCTAGTGCAG”, the binding signal is 53500 fluorescence intensity (a.u.).

Consider “CACTATAGTTACAGTGTAATTACATGCAAGTTACAGTGTACGGAGTCACCTAGTGCAG”, for which the binding signal was 5020 fluorescence intensity (a.u.).

Regarding “CATAAACTGAAGCTCATAATTGTTTGTGAAATCGTTTATCCGGAGTCACCTAGTGCAG”, the binding signal was 16900 fluorescence intensity (a.u.).

Turning to “ATTGATGGGTACATTGAGATGGAGCTGTTTGGACAAGTTGCGGAGTCACCTAGTGCAG”, the binding signal was 7520 fluorescence intensity (a.u.).

Consider “ATATTTAATTATTATTTTAATAAAACTAATTTGGTAATGTCGGAGTCACCTAGTGCAG”, for which the binding signal is 25700 fluorescence intensity (a.u.).

For the sequence “TGCTGGTTGATTGATTGATTGATGGACAAATAGGTAGATGCGGAGTCACCTAGTGCAG”, the binding signal is 56300 fluorescence intensity (a.u.).

On to “ATTTAATAGTATTAAACGTAGATTACTGATAAAACCTATTCGGAGTCACCTAGTGCAG”, for which the binding signal is 4260 fluorescence intensity (a.u.).

Take “ATTTCTTAATTTAATGCTATTCTGACTCCTTGCACCTCTACGGAGTCACCTAGTGCAG”: the binding signal is 12300 fluorescence intensity (a.u.).

For the sequence “CCCTCCAATCAAATTAACCTCCATATCTCTAGCAATCTGCCGGAGTCACCTAGTGCAG”, the binding signal is 29800 fluorescence intensity (a.u.).

Regarding “ACTTCTATAATATATGTAAATTACCTTTTGGCTTTGCTGACGGAGTCACCTAGTGCAG”, the binding signal was 4500 fluorescence intensity (a.u.).

Take “GGCTATTAGATTGGTTATAAATGAATTGGAGCCAATAGTGCGGAGTCACCTAGTGCAG”: the binding signal is 39100 fluorescence intensity (a.u.).

Consider “CGTCCGTCATTGATTATGCCAGATCATAGCTGTACGTCGTCGGAGTCACCTAGTGCAG”, for which the binding signal was 21300 fluorescence intensity (a.u.).

Values taken from publication PMC7819943, “Rice protein-binding microarrays: a tool to detect cis-acting elements near promoter regions in rice”.
